Results on 36 molecules are retold here after PubChem BioAssay (Tox21).

Inconclusive results are not listed. A number with no mark means an inactive call. Calls of active or inactive are those of the source. Calls follow the shape of the dose curve; as a rule, active = well fitted cell-killing curve with a large enough effect in the repeat runs; inconclusive = weak or mixed curves; inactive = flat fitted curve, though single readings scatter.
% is scaled to controls: 0 for no effect and ±100 for the full control effect; potency is read from the fitted curve at half-maximal effect.

This experiment is described as follows: qHTS assay to identify small molecule antagonists of the estrogen receptor beta (ER-beta) signaling pathway - cell viability counter screen (AID 1259382). Also: nearly all actives have a fitted effect of over 55% in size. As to conditions: ER-beta-UAS-bla HEK293T viability, CellTiter-Glo luminescence, 16 h; series mostly up to 92.4 µM; activity change, negative = cytotoxicity: at the top concentration. Put shortly:
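Viability is scored by CellTiter-Glo luminescence (30 min, room temperature) in ER-beta-UAS-bla HEK293T wells already read for reporter fluorescence. Compound exposure lasts 16 hr at 37C alongside 1nM 17-beta-estradiol in charcoal-stripped serum medium.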
`CNC(=O)Oc1ccc(N(C)C)c(C)c1`: the “activity change, negative = cytotoxicity” value was 1.74%.

In the case of `CCC1(c2ccccc2)C(=O)NC(=O)NC1=O`, the “activity change, negative = cytotoxicity” value was 0.695%.

As to `COC(=O)c1ccccc1S(=O)(=O)NC(=O)Nc1nc(C)cc(C)n1`, the “activity change, negative = cytotoxicity” value is 0.937%.

As to `COc1cc(OC)nc(NC(=O)NS(=O)(=O)c2ncccc2C(=O)N(C)C)n1`, the “activity change, negative = cytotoxicity” value was -0.817%.

Take `ClCC(Cl)Cl`: the “activity change, negative = cytotoxicity” value was -5.04%.

On to `Clc1cccc(N2CCNCC2)c1`, for which the “activity change, negative = cytotoxicity” value is -7.67% [at 42.5 µM].

Take `CCOP(=S)(OCC)SCSP(=S)(OCC)OCC`: the “activity change, negative = cytotoxicity” value was -4.35%.

As for `COc1cc2c(cc1OC)[C@@]13CCN4CC5=CCO[C@H]6CC(=O)N2[C@H]1[C@H]6[C@H]5C[C@H]43`, the “activity change, negative = cytotoxicity” value was -4.13%.

Regarding `CCS(=O)(=O)CCSP(=O)(OC)OC`, the “activity change, negative = cytotoxicity” value is -0.712%.

Turning to `O=C1CN2CCOC2(c2ccccc2Cl)c2cc(Cl)ccc2N1` (stereo unspecified), the “activity change, negative = cytotoxicity” value is -7.28% [at 42.5 µM].

Regarding `CCOP(=O)(N=C1SCCS1)OCC`, the “activity change, negative = cytotoxicity” value was 3.33%.

With `N#CC(CCc1ccc(Cl)cc1)(Cn1cncn1)c1ccccc1` (stereo unspecified), the Potency was 48.6 µM (active).

Take `COc1cccc2c1cc([N+](=O)[O-])c1c(C(=O)O)cc3c(c12)OCO3`: the Potency is 54.5 µM (active).

With `CC(C)(C)C(=O)C(Oc1ccc(Cl)cc1)n1cncn1` (stereo unspecified), the “activity change, negative = cytotoxicity” value is -0.0052%.

As to `CC(=O)CC(c1ccc(Cl)cc1)c1c(O)c2ccccc2oc1=O` (stereo unspecified), the “activity change, negative = cytotoxicity” value is -1.36%.

In the case of `CC(=O)C(Cl)Cl`, the “activity change, negative = cytotoxicity” value is 0.788%.

In the case of `ClC(Cl)C(Cl)Cl`, the “activity change, negative = cytotoxicity” value was 0.933%.

Consider `COc1cc(OC)nc(Sc2cccc(Cl)c2C(=O)O)n1`, for which the “activity change, negative = cytotoxicity” value is 2.3%.

Turning to `COc1cc(OC)nc(NC(=O)NS(=O)(=O)c2ncccc2OCC(F)(F)F)n1`, the “activity change, negative = cytotoxicity” value is 5.13%.

Turning to `[O]=[Cd]`, the “activity change, negative = cytotoxicity” value is -1.1%.

Take `N#CCNCC#N`: the “activity change, negative = cytotoxicity” value is -0.406%.

With `CCCSC(=O)Cl`, the “activity change, negative = cytotoxicity” value was -6.93%.

`CCC(Cl)[N+](=O)[O-]` (stereo unspecified): the “activity change, negative = cytotoxicity” value was -0.0366%.

Consider `O=[N+]([O-])c1cc(Cl)c(Cl)c(Cl)c1`, for which the “activity change, negative = cytotoxicity” value is 9.72%.

Regarding `Nc1cc2c3c(c1)C(c1ccccc1)=N[C@@H](NC(=O)c1cccnc1)C(=O)N3CC2`, the “activity change, negative = cytotoxicity” value was -12.9%.

Consider `CC(C)NCC(O)c1ccc(N)c(C#N)c1` (stereo unspecified), for which the “activity change, negative = cytotoxicity” value is 2.73% [at 42.5 µM].

As for `Cc1cc(C)nc(Nc2ccccc2)n1`, the “activity change, negative = cytotoxicity” value is 0.64%.

Regarding `C(CCOCC1CO1)COCC1CO1` (stereo unspecified), the “activity change, negative = cytotoxicity” value was 6.02%.

As for `Cc1ncsc1CCCl`, the “activity change, negative = cytotoxicity” value was 1.5% [at 42.5 µM].

In the case of `C[C@H]1CCC[C@H](O)CCCCCc2cc(O)cc(O)c2C(=O)O1`, the “activity change, negative = cytotoxicity” value was -5.66%.

As to `CNC(=O)Oc1cccc(C(C)C)c1`, the “activity change, negative = cytotoxicity” value is -3.95%.

Take `N#Cc1ccncc1`: the “activity change, negative = cytotoxicity” value is 9.09%.

On to `CCC(C)n1c(=O)[nH]c(C)c(Br)c1=O` (stereo unspecified), for which the “activity change, negative = cytotoxicity” value was 0.995%.

On to `O=C(Oc1ccc(Br)cc1)N1CCN2CCC1CC2`, for which the “activity change, negative = cytotoxicity” value is -9.3%.

With `CCOP(=S)(OCC)Oc1nc(Cl)n(C(C)C)n1`, the “activity change, negative = cytotoxicity” value was 2.22%.

Take `CC(=O)CCc1ccc2c(c1)OCO2`: the “activity change, negative = cytotoxicity” value was -0.743%.
